Read-out in assay [1]: Human Leukocyte Antigen - DR isotype (HLADR), HLA-DRA (gene 3122)
Put plainly: BSK_BE3C_HLADR: BioMAP Diversity Plus: BE3C Assay for Human Leukocyte Antigen - DR isotype (HLADR) Biomarker Activity (AID 2283032). To be noted: primary human bronchial epithelial cells; actives raise or lower the signal. The method, boiled down:
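ELISA read-out of HLA-DR on human lung bronchial epithelial primary cells, measured 24 h post-dosing. Both increases and decreases were scored relative to DMSO vehicle.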

Read-out in assay [2]: Vascular cell adhesion molecule 1 (VCAM1), VCAM1 (gene 7412)
Put plainly: BSK_4H_VCAM1: BioMAP Diversity Plus: 4H Assay for Vascular cell adhesion molecule 1 (VCAM1) Biomarker Activity (AID 2283033).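 As to outcome: cell-surface VCAM-1 protein measured by ELISA.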 To be noted: primary human endothelial cells (HUVEC); actives raise or lower the signal. The method, boiled down: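 ELISA read-out of VCAM-1 on human umbilical vein endothelium 24 hours after chemical dosing; gain or loss of signal was fitted relative to DMSO, with sulforhodamine B staining of parallel cultures flagging overt cytotoxicity.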

Read-out in assay [3]: Interferon-gamma inducible Protein 10 (IP10), CXCL10 (gene 3627)
Put plainly: BSK_BE3C_IP10: BioMAP Diversity Plus: BE3C Assay for Interferon-gamma inducible Protein 10 (IP10) Biomarker Activity (AID 2283034). To be noted: primary human bronchial epithelial cells; actives raise or lower the signal. The method, boiled down: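 Chemical is dosed onto human lung bronchial epithelial primary cells, cultures are incubated 24 h, and IP-10 is then quantified by ELISA. Gain or loss of signal is fitted in both directions relative to DMSO.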

Read-out in assay [4]: Monokine induced gamma interferon (MIG), CXCL9 (gene 4283)
In words: BSK_BE3C_MIG: BioMAP Diversity Plus: BE3C Assay for Monokine induced gamma interferon (MIG) Biomarker Activity (AID 2283035).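 As to outcome: MIG protein measured by ELISA in BE3C cultures after 24 h of dosing.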 To be noted: primary human bronchial epithelial cells; actives raise or lower the signal. The method, boiled down:
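ELISA read-out of MIG in human lung bronchial epithelial primary cultures, 24 h post-dosing. Bidirectional curve fit vs DMSO baseline.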

Read-out in assay [5]: Transforming growth factor beta 1 (TGFb1), TGFB1 (gene 7040)
Put plainly: BSK_BE3C_TGFb1: BioMAP Diversity Plus: BE3C Assay for Transforming growth factor beta 1 (TGFb1) Biomarker Activity (AID 2283036;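 as to outcome: TGF-b1 protein level measured by ELISA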). To be noted: primary human bronchial epithelial cells; actives raise or lower the signal. The method, boiled down: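 Primary human lung bronchial epithelial cells; compound exposure 24 h; TGF-b1 by ELISA; bidirectional fit, DMSO baseline. Parallel SRB total-protein staining for cytotoxicity.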

Read-out in assay [6]: Plasminogen activator inhibitor-1 (PAI1), SERPINE1 (gene 5054)
Put plainly: BSK_BE3C_PAI1: BioMAP Diversity Plus: BE3C Assay for Plasminogen activator inhibitor-1 (PAI1) Biomarker Activity (AID 2283037). To be noted: primary human bronchial epithelial cells; actives raise or lower the signal. An outline of the steps: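 Primary human lung bronchial epithelial cells; chemical dosing; 24 h; PAI-1 measured by ELISA; bidirectional fit referenced to DMSO as negative control.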

Read-out in assay [7]: urokinase plasminogen activator (uPA), PLAU (gene 5328)
In words: BSK_BE3C_uPA: BioMAP Diversity Plus: BE3C Assay for urokinase plasminogen activator (uPA) Biomarker Activity (AID 2283038).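 As to outcome: uPA protein level quantified by ELISA in cell cultures; uPA read one day after compound addition.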 To be noted: primary human bronchial epithelial cells; actives raise or lower the signal. An outline of the steps:
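Primary human bronchial epithelial cells, uPA measured by ELISA 24 h after dosing. Bidirectional change relative to DMSO; cytotoxicity checked in parallel cultures by sulforhodamine B total-protein staining.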

Read-out in assay [8]: Urokinase-type plasminogen activator receptor (uPAR), PLAUR (gene 5329)
In words: BSK_BE3C_uPAR: BioMAP Diversity Plus: BE3C Assay for Urokinase-type plasminogen activator receptor (uPAR) Biomarker Activity (AID 2283039).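 As to outcome: uPAR protein level measured by ELISA on the cells; cells exposed to compound for one day before measurement.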 Conditions: primary human bronchial epithelial cells; actives raise or lower the signal. An outline of the steps:
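Human bronchial epithelial primary cells; chemical exposure 24 h; uPAR by ELISA; bidirectional fit vs DMSO control.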

Read-out in assay [9]: Interleukin-6 (IL6), IL6 (gene 3569)
In words: BSK_CASM3C_IL6: BioMAP Diversity Plus: CASM3C Assay for Interleukin-6 (IL6) Biomarker Activity for (AID 2283040). Conditions: primary human coronary artery smooth muscle cells; actives raise or lower the signal.

Read-out in assay [10]: Tissue plasminogen activator (tPA), PLAT (gene 5327)
In words: BSK_BE3C_tPA: BioMAP Diversity Plus: BE3C Assay for Tissue plasminogen activator (tPA) Biomarker Activity (AID 2283041).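 As to outcome: tPA level quantified by ELISA one day after compound addition.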 To be noted: primary human bronchial epithelial cells; actives raise or lower the signal. The method, boiled down:
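Primary human lung bronchial epithelial cultures receive test chemical; after 24 h, tPA is quantified by ELISA, and gain or loss of signal is fitted bidirectionally relative to DMSO baseline.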

Values joined by “and” are separate entries in the source; they are usually repeats but may differ in a detail not shown here. Identical values can stand only once. Some structures have more than one record in an assay (separate samples or runs), and their calls can disagree. Active and inactive are the calls of the source. The calls were made as follows: active = hit-call score of the fitted dose curve at least 0.9, where 1 is the maximum; inactive = score below 0.9.

On to `O=C(O)c1ccccc1C(c1ccc(O)cc1)c1ccc(O)cc1`, for which the AC50 is 31.6 µM (active) in [1], 31.1 µM (active) in [3] and 33.4 µM (active) in assay [6]. The outcome in [2], in assay [4], in assay [5], in [7], in assay [8] and in assay [9] was inactive. In addition, in assay [10], the result was inactive.
Regarding `O=C(O)Cc1cc(I)c(Oc2cc(I)c(O)c(I)c2)c(I)c1`, the AC50 in [1] was 5.22 µM (active); in assay [2] it was 19.5 µM (active); in assay [3] it was 2.73 µM (active); in assay [4] it was 9.13 µM (active); in assay [5] it was 8.3 µM (active); in [6], 4.21 µM (active). In addition, the AC50 in [8] is 10.4 µM (active); in [9] it was 21.7 µM (active); in assay [10], 4.84 µM (active).
As to `C[C@@H]1C[C@H]2[C@@H]3CCC4=CC(=O)C=C[C@]4(C)[C@@]3(F)[C@@H](O)C[C@]2(C)[C@@]1(O)C(=O)COP(=O)(O)O`, the outcome in assay [1], in [2], in assay [3], in [5], in [6] and in assay [7] was inactive. Further, the result in [8] and in assay [10] was inactive. Besides, the AC50 in [6] is 0.763 µM (active); in assay [9], 158 nM (active) and 1.34 µM (active) and 690 nM (active); in [10] it was 478 nM (active) and 416 nM (active).
With `OC1CCC(C2CCCCC2)CC1` (stereo not given), the outcome in assay [1], in assay [2], in assay [3], in assay [5], in assay [6] and in assay [7] was inactive. Besides, the outcome in assay [8], in assay [9] and in assay [10] was inactive.
For `Cc1cc(C)c(O)c(C)c1`, the outcome in assay [1], in [2], in [3], in assay [4], in assay [5] and in assay [6] was inactive. Moreover, the result in [8], in assay [9] and in assay [10] was inactive.
For `CC[C@H](C)[C@@H](C(=O)O)n1sc2ccccc2c1=O`, the result in assay [1], in assay [2], in [3], in [4], in assay [5] and in assay [6] was inactive. In addition, the result in [7], in assay [8], in assay [9] and in assay [10] was inactive.
As to `CC[C@H](c1ccc(O)cc1)[C@@H](CC)c1ccc(O)cc1`, the AC50 in assay [1] was 19.1 µM (active); in assay [2], 30.7 µM (active); in [3] it was 20.1 µM (active); in [4], 34.5 µM (active); in assay [5], 27.9 µM (active); in assay [6] it was 22.9 µM (active). The AC50 in assay [7] was 37.2 µM (active); in assay [8], 37.8 µM (active); in assay [10], 27.5 µM (active). The outcome in assay [9] was inactive.
`CCc1nn(C2CCCCC2)c2cc(C3(C#N)CCC(C(=O)O)CC3)ccc12` (stereo not given): the AC50 in [1] was 31 µM (active); in assay [2], 27 µM (active); in [3], 15.2 µM (active); in assay [4] it was 28 µM (active); in [6], 4.33 µM (active); in assay [7] it was 3.48 µM (active). The values for the AC50 in assay [8] and in [9] were 5.01 µM (active) and 11.1 µM (active), respectively. Further, the outcome in assay [5] and in assay [10] was inactive.
Turning to `OCCC(F)(F)C(F)(F)C(F)(F)C(F)(F)C(F)(F)C(F)(F)F`, the result in assay [1], in assay [2], in assay [3], in [4], in assay [5] and in assay [6] was inactive. Also, the result in [7], in assay [8], in [9] and in assay [10] was inactive.
For `NC(=O)N1C(=O)C(C(=O)c2cc(Cl)cs2)c2cc(F)c(Cl)cc21` (stereo not given), the AC50 was 2.85 µM (active) in assay [1]; 24.5 µM (active) in assay [2]; 6.63 µM (active) in [3]; 9.59 µM (active) in assay [4]; 2.88 µM (active) in [5]; 3.15 µM (active) in [6]. Besides, the concentration at half-maximal activity (AC50) was 6.27 µM (active) in assay [8] and 2.33 µM (active) in assay [10]. For the same molecule, the result in [9] was inactive.
For `O=C(OCCOCCOC(=O)c1ccccc1)c1ccccc1`, the outcome in assay [1], in assay [2], in [3], in assay [5], in assay [6] and in assay [7] was inactive. Also, the outcome in assay [8], in [9] and in [10] was inactive.
Regarding `CCCCC(CC)COC(=O)CCCCC(=O)OCc1ccccc1` (stereo not given), the outcome in assay [1], in [2], in assay [3], in assay [5], in assay [6] and in assay [7] was inactive. The result in [8], in assay [9] and in assay [10] was inactive.
On to `CCCCCCCCCCCCCC[N+](C)(C)C`, for which the AC50 is 3.18 µM (active) in assay [1]; 2.83 µM (active) in [2]; 3.88 µM (active) in assay [3]; 8.17 µM (active) in [4]; 1.52 µM (active) in assay [5]; 2.63 µM (active) in assay [6]. Besides, the AC50 in assay [7] was 4.85 µM (active); in [8], 4.06 µM (active); in [9], 9.39 µM (active); in [10], 0.883 µM (active).
On to `CCCCC(CC)COC(=O)CCCCC(=O)OCC(CC)CCCC` (stereo not given), for which the outcome in assay [1], in assay [2], in [3], in assay [4], in [5] and in assay [6] was inactive. For the same molecule, the result in [7], in assay [8], in assay [9] and in assay [10] was inactive.
`CC(=O)NC1(c2cccc(F)c2)CCN(CC[C@@]2(c3ccc(Cl)c(Cl)c3)CN(c3ccccc3)C(=O)CO2)CC1`: the AC50 is 24.5 µM (active) in assay [1]; 27.8 µM (active) in assay [2]; 26 µM (active) in [3]; 26.9 µM (active) in [4]; 16.6 µM (active) in [6]; 16.6 µM (active) in assay [7]. Besides, the AC50 in assay [8] is 16.6 µM (active); in [9], 8.45 µM (active); in [10], 16.6 µM (active). For the same molecule, in assay [5], the result was inactive.

In general, AC50 refers to the concentration at which the activity in the assay is half-maximal.
